Bioassay records: PubChem, Broad Institute
Many of the other results were omitted from the sample, so hits are more common in it than they were.
BL2 CD40 inh = inhibitors of CD40-induced NF-kB signaling, primary screen, BL2 cells, luciferase reporter, single point; CD40L-induced, 4 h; inhibition, % at 10 µM; hit rate 0.94% among 83,000;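 active = mean inhibition of at least 50% with a set share of replicates also reaching that level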;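 note: 0% = neutral control wells and 100% = IKK inhibitor VII at 50 µM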
The depositor's hits bear a star; ! = not confirmed by another sample; [ ] = remark or other dose.

SMILES | BL2 CD40 inh
CN1CCN(c2ccc(NC(=O)N3CCc4ccccc43)cc2)CC1 | 73*
CC(C)CC(=O)Nc1ncc([N+](=O)[O-])s1 | 4
Cc1[nH]c2ccccc2c1C(c1ccncc1)N1CCN(c2ccccn2)CC1 (centres undefined) | -3
CC1(C)CC(=O)C(C=NCCN2CCN(C(=S)Nc3ccc(F)cc3)CC2)=C(O)C1 | 11
CN1CC(=O)N(CC(=O)N2CCC(Cc3ccccc3)CC2)C1=O | 2
O=C(C1COc2ccccc2O1)N1CCN(c2ccccn2)CC1 (centres undefined) | 13
NS(=O)(=O)c1ccc(CCNC(=O)COC(=O)/C=C/c2ccc(OC(F)F)cc2)cc1 | -16
O=C(Nc1ccc(Oc2ccc3ccccc3c2)cc1)c1ccco1 | -13
Cc1ccc(NC(=O)COC(=O)CCc2ccc(S(=O)(=O)N3CCOCC3)cc2)c(C)c1 | 6
CCN(CC(=O)Nc1ccc2c(c1)OCCO2)CC(=O)Nc1ccccc1C(F)(F)F | 0
O=C1CCc2cc(S(=O)(=O)N3CCN(C(=O)c4ccco4)CC3)ccc2N1 | 5
N#C[C@@H]1[C@H](c2ccc(C#Cc3ccc(F)cc3)cc2)[C@@H](CO)N1C(=O)C1CC1 | 72*
CC(=NNc1nc2ccccc2o1)c1ncccn1 | 80*
CC1(C)COC(/C=C/c2ccc([N+](=O)[O-])cc2)=N1 | -24
O=C(Nc1ccccc1Cl)N1[C@@H]2CNC[C@H]1C2c1ccc(-c2ccccc2)cc1 (some centres undefined) | 4
CCOc1ccc(C(=O)N/N=C/c2cc([N+](=O)[O-])cs2)cc1 | 9
Cc1cc(C(N)=O)c2ccccc2n1 | 5
CC(=O)OCC(=O)C1(O)CCC2C3CCC4=CC(=O)CCC4(C)C3(Cl)C(O)CC21C (centres undefined) | 62*
C[C@H](CO)N1C[C@H](C)[C@@H](CN(C)C(=O)Nc2cccc(C(F)(F)F)c2)OCc2ccccc2-c2c(n(C)c3ccccc23)C1=O | 46[25 µM]
c1ccc(-c2noc(CCC3CCCC3)n2)cc1 | -58
COc1ccc(C(=O)/C=C/Sc2nc3ccccc3o2)cc1 | 75*
CCOc1cc(N2CCOCC2)c(OCC)cc1NC(=O)c1ccc2ccccc2n1 | -41
CN(CC(=O)Nc1ccccc1Cl)C(=O)CCNC(=O)Nc1ccccc1 | 7
CCOC(=O)c1c(C)[nH]c(C)c1C(=O)COC(=O)CNC(=O)C1CCCCC1 | 1
CCOC(=O)C(C)/C(C)=N\Nc1ccc([N+](=O)[O-])cc1[N+](=O)[O-] (centres undefined) | 0
SMILES | BL2 CD40 inh
O=C(c1ccco1)N1CCN(S(=O)(=O)c2ccc3c(c2)CCN3C(=O)C2CCC2)CC1 | 9
CN1CCN(C(=O)C[C@@H]2CC[C@@H]3[C@H](COC[C@H](O)CN3CC3CCCCC3)O2)CC1 | -12[25 µM]
N#C[C@H]1[C@H](c2ccccc2C2=CCCCC2)[C@@H](CO)N1S(=O)(=O)c1ccccc1 | 60*[25 µM]
O=S(=O)(c1ccccc1)N1[C@@H]2CNC[C@H]1C2c1ccc(/C=C/c2ccccc2)cc1 (some centres undefined) | 51*!
Cn1cc(Cl)c(-c2n[nH]c(=S)n2C2CCCCC2)n1 | 1
N#Cc1ccc(-c2ccc(C3[C@@H]4CN(C(=O)C5CCCC5)C[C@H]3N4)cc2)cc1 (some centres undefined) | 3
CCOc1ncccc1C(=O)N1CCN(S(=O)(=O)c2cccs2)CC1 | 22
O=C(C1CC1)N1C[C@H]2[C@@H](c3ccccc31)[C@@H](CO)N2S(=O)(=O)c1ccccc1 | 11
O=C(NC(=O)N1CCN(C(c2ccccc2)c2ccccc2)CC1)c1ccccc1 | 14
O=C(CSC(=S)N1CCCC1)NCC(=O)Nc1ccccc1Br | 3
O=C(Nc1ccc(N2CCOCC2)c(Cl)c1)c1ccc2c(c1)OCCO2 | -35
Nc1nc(N)c2cc(CNc3ccc(Cl)c(Cl)c3)ccc2n1 | 92*
O=C(COC(=O)COc1ccccc1F)NCCc1ccc(F)cc1 | 5
Cc1ccc(S(=O)(=O)N2CC=C(N)N2)cc1 | -2
C[C@H](CO)N1C[C@H](C)[C@H](CN(C)Cc2ccccc2)OCc2cn(nn2)CCCC1=O | 8[25 µM]
C[C@H]1CN([C@@H](C)CO)C(=O)c2c(c3ccccc3n2C)-c2ccccc2CO[C@@H]1CN(C)Cc1cccc(C(F)(F)F)c1 | 61*[25 µM]
Cc1sc(NC(=O)C2CCCC2)c(C#N)c1C | -7
COc1cccc(-c2cn(CC[C@@H]3CC[C@@H](NC(=O)CC4CC4)[C@H](CO)O3)nn2)c1 | -11
Cc1ccc(S(=O)(=O)NCC(=O)OCc2cc(=O)oc3cc(C)ccc23)cc1 | -6
O=C(c1ccc(F)cc1)N1C[C@@H]2N[C@H](C1)C2c1ccc(/C=C/c2ccccc2)cc1 (some centres undefined) | 50*![25 µM]
CC(C)OC(=O)c1cn(Cc2c(F)cccc2F)c2sc(-c3ccc(NC(=O)C(C)C)cc3)c(CN(C)Cc3ccccc3)c2c1=O | 54*[25 µM]
O=C(C[C@@H]1CC[C@H](NC(=O)CN2CCOCC2)[C@@H](CO)O1)NC1CCC1 | 4[25 µM]
COC1=CC(=O)c2c(ccc3ncnc(N)c23)C1=O | 103*
CCC(C)(C)NC(=O)Nc1cc(Cl)ccc1OC | 2
O=C(C1CCCC1)N1C[C@@H]2[C@H](c3ccccc31)[C@@H](CO)N2C(=O)c1ccccc1F | -3
SMILES | BL2 CD40 inh
Cc1ccc(C)c(NC(=O)CN(C)C(=O)COc2ncnc3sccc23)c1 | 4
O=C(c1cccc(F)c1)N1C[C@H]2[C@@H](c3ccccc31)[C@@H](CO)N2C(=O)C1CCCC1 | 10
Cc1ccccc1CC(=O)N1CCC(CCC(=O)NC2CC2)CC1 | 1
CCCNC(=O)N1C[C@H](C)[C@@H](OC)CN(C)C(=O)c2ccc(NC(=O)CC)cc2OC[C@H]1C | -4[25 µM]
COc1ccc(S(=O)(=O)N(C)C[C@H]2Oc3ccc(NC(=O)Nc4ccc(C(F)(F)F)cc4)cc3C(=O)N([C@H](C)CO)C[C@@H]2C)cc1 | 38[25 µM]
NCC1C2CCC(O2)C1CO (centres undefined) | 11
COc1cccc2c1C(=O)c1c(O)c3c(c(O)c1C2=O)C[C@@](O)(C(C)=O)C[C@@H]3OC1CC(N)C(O)C(C)O1 (some centres undefined) | 87*[25 µM]
Cc1cc(C(=O)N2CCN(c3ccccc3Cl)CC2)c(C)o1 | 78*
CN(C)CC(=O)Nc1ccc2c(c1)[C@H]1C[C@H](CC(=O)N3CCCCC3)O[C@@H](CO)[C@H]1O2 | 9[25 µM]
Cc1ncsc1CCC(=O)N1CCCC(C(=O)c2cccc(Cl)c2)C1 (centres undefined) | 0
COc1cccc(-c2ccc(C3[C@@H]4CN(S(=O)(=O)c5ccccc5)C[C@H]3N4)cc2)c1 (some centres undefined) | 24
CC(NCCc1ccc(O)cc1)C(O)c1ccc(O)cc1 (centres undefined) | -1
CN(C)S(=O)(=O)c1ccc(N2CCCC2)c(C(=O)NNC(=O)COc2ccccc2F)c1 | -6
CC(=O)c1cccc(NC(=O)N2CCCc3ccccc32)c1 | -23
COc1ccc(-c2ccc([C@@H]3[C@@H](CO)N(C(=O)c4cccc(F)c4)[C@H]3C#N)cc2)cc1 | -18[25 µM]
Cc1nc(CN2CCN(S(=O)(=O)c3c(Cl)cc(Br)cc3Cl)CC2)cs1 | -17
Oc1ccc2ccccc2c1CNc1cnc2ccccc2c1 | 54*
Cc1ccc(C(=O)CCC(=O)Nc2ccc(C)cn2)cc1 | 9
O=C(CCNS(=O)(=O)c1ccc(Br)s1)N1CCCCC1 | 0
N#C[C@@H]1N[C@H](CO)[C@H]1c1ccc(C#CC2CCCC2)cc1 | 13
CC1CCN(CC[C@H]2CCCN2S(=O)(=O)c2cccc(O)c2)CC1 | -5
CCCSc1nc(C)c2cc(C)cc(C)c2n1 | 8
COc1ccc(NC(=O)Nc2ccc3c(c2)C(=O)N([C@@H](C)CO)C[C@@H](C)[C@@H](CN(C)Cc2ccc(C(F)(F)F)cc2)OCCCC[C@H](C)O3)cc1 | -1
